High-throughput results (PubChem BioAssay)
PglD DTNB – C. jejuni PglD acetyltransferase inhibitors, primary screen, biochemical, DTNB colorimetric, single point | UDP-N-acetylbacillosamine N-acetyltransferase PglD (Campylobacter jejuni) | purified PglD enzyme, DTNB colorimetric CoA detection | inhibition, % at 12.5 µM | 360,000 compounds, 0.098% hits; in the data active = inhibition above about 16%, passing the limit was not always enough; inconclusive = no clear call, values can overlap the other calls
Glyco luc inh – increase of ERlucT glycosylation luciferase signal, primary screen, N-linked glycosylation inhibitor project, D54 ERlucT cells, luminescence, set 2. 360,000 compounds, 0.23% hits. D54 ERlucT glycosylation luciferase reporter, 24 h; percent of 100 nM tunicamycin response. reporter increase, % at 12.5 µM. AID 588692, 2011;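 active = mean luciferase reporter signal, scaled so untreated is 0 and the glycosylation-blocking control 100, at or above a set limit in every replicate; inconclusive = mean reaches the limit but not every replicate does; inactive = mean below the limit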;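 note: luciferase carries N-glycosylation sites so blocking glycosylation raises the light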
DENV2 CPE – inhibitors of DENV2 cytopathic effect, primary screen, cell-based, plate reader, single concentration; DENV2-infected cells, cytopathic effect rescue; CPE inhibition, % at 9.99 µM; 350,000 compounds, 1.7% hits; AID 651640, 2012; in the data active = CPE inhibition above about 20%, passing the limit was not always enough; inconclusive = no clear call, values can overlap the other calls; tested in BHK-21 cells
Rtt109 HAT inh – inhibitors of C. albicans Rtt109/Vps75 HAT, primary screen, biochemical, ThioGlo CoA-SH fluorescence, plate reader; 330,000 compounds, 0.16% hits; inhibition, % at 34.9 µM; purified Rtt109/Vps75, 4 h; Histone acetyltransferase RTT109 (Candida albicans (strain SC5314 / ATCC MYA-2876)), …;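 active = inhibition of at least 50% in every replicate; inconclusive = best replicate reaches 50% inhibition but some replicates fall short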
Target sequence (Q5AAJ8 whole entry, looked up): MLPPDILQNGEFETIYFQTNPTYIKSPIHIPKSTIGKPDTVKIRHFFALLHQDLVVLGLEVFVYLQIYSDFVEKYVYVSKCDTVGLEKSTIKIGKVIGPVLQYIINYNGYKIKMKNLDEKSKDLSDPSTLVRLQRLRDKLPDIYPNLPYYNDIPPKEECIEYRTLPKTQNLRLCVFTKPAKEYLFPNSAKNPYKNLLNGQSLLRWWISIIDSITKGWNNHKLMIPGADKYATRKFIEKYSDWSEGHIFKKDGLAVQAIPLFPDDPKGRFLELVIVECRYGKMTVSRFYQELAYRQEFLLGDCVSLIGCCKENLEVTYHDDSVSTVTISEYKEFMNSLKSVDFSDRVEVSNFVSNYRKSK
A number is an active result; n = inactive; u = inconclusive; x = not tested or not shown. The entries come from a sample that favours hits as a whole.

SMILES	PglD DTNB	Glyco luc inh	DENV2 CPE	Rtt109 HAT inh
COCCNC(=O)c1cc(-c2ccccc2C)n(CC2CC(c3cccc([N+](=O)[O-])c3)=NO2)n1 (centres undefined)	n	n	n	n
CC(NC(=O)c1cccc(S(=O)(=O)N2CCN(Cc3ccccc3)CC2)c1)c1ccc(Br)cc1 (centres undefined)	n	n	25	n
CC(=O)c1ccc(OCCCC(=O)NC2CCCc3ccccc32)cc1 (centres undefined)	n	n	22	n
CO[C@@H]1CC[C@H]2CCN(C)C(=O)C[C@H](c3ccccc3)CN(C)C(=O)c3cc(C#N)ccc3OC[C@@H]1O2	n	x	52	x
COCC(=O)Nc1ccc2c(c1)C(=O)N(C)C[C@@H](OC)[C@@H](C)CN(C(=O)c1ccccn1)[C@H](C)CO2	n	x	23.3	x
COc1ccc(CCN(C)C(=O)c2c(C)nn(CC(C)C)c2Cl)cc1OC	n	n	n	n
CCC(=O)Nc1c(C)nn(-c2ccc(C)c(C)c2)c1C	n	n	n	x
O=C(Nc1ccc2c(c1)[C@H]1C[C@H](CC(=O)N3CCCCC3)O[C@H](CO)[C@H]1O2)NC1CCCC1	n	x	u	x
COc1ccc(NC(=O)N(C)C[C@@H]2OCCCC[C@H](C)Oc3ccc(NS(=O)(=O)c4ccccc4)cc3C(=O)N([C@H](C)CO)C[C@H]2C)cc1	n	x	57.9	x
O=C(Cc1cccnc1)N[C@H]1CC[C@H](CCn2cc(Cc3ccccc3)nn2)O[C@@H]1CO	n	x	77.2	x
COc1ccc(S(=O)(=O)N2CCC(C(=O)NCCC(=O)NCc3cccnc3)CC2)cc1	n	n	75	x
O=C(c1cccnc1)N1CCCCN2[C@H](CO)[C@@H](c3ccc(C#Cc4ccccn4)cc3)[C@H]2C1	n	x	20.3	x
O=C(c1ccccn1)N1C[C@@H]2[C@H](c3ccccc31)[C@@H](CO)N2C(=O)c1ccccn1	n	x	69	x
O=C(Nc1ccccc1F)N[C@@H]1C=C[C@@H](CC(=O)N2CCCCC2)O[C@H]1CO	n	x	n	x
O=C(Nc1ccncc1)Nc1cc(Cl)ccc1Cl	n	n	n	n
O=C(C[C@@H]1C=C[C@@H](NC(=O)C2CCOCC2)[C@H](CO)O1)Nc1ccc(-c2ccccc2)cc1	n	x	u	x
CN(C)C(=O)C[C@@H]1C[C@@H]2c3cc(NC(=O)Nc4ccccc4)ccc3O[C@@H]2[C@H](CO)O1	n	x	n	x
CC(=O)N1[C@@H]2Cn3c(ccc(C4=CCCC4)c3=O)[C@H]1[C@@H](C(=O)NCC1CC1)[C@@H]2CO	x	x	n	x
O=[N+]([O-])c1ccccc1S(=O)(=O)Nc1ccc(S(=O)(=O)N2CCOCC2)cc1	n	n	31	n
O=C(N/N=C/c1ccccn1)c1cc(-c2ccncc2)nc2ccccc12	x	41	x	n
C[C@@H]1CN([C@@H](C)CO)C(=O)c2cc(NC(=O)CCCN(C)C)ccc2O[C@H]1CN(C)Cc1ccc(C(=O)O)cc1	n	x	n	x
CC(=O)Nc1cccc(/C(C)=N/NC(=O)c2cccc(S(=O)(=O)N3CCCC3)c2)c1	n	n	25	x
COc1cccc(-c2ccc([C@@H]3[C@H](CO)N4CCCCN(CC5CCOCC5)C[C@@H]34)cc2)c1	n	x	n	x
O=C(C[C@H]1C[C@@H]2c3cc(NC(=O)C4CCOCC4)ccc3O[C@@H]2[C@@H](CO)O1)NCc1cc(F)ccc1F	n	x	n	x
CCN1[C@H](C(=O)N2CCCCC2)[C@@H](CO)[C@@H]2Cn3c(ccc(-c4cccc(F)c4)c3=O)[C@@H]21	n	x	n	x
SMILES	PglD DTNB	Glyco luc inh	DENV2 CPE	Rtt109 HAT inh
O=C(c1ccccn1)N1CC2(C1)[C@H](c1ccccc1)[C@@H](CO)N2Cc1ccc(F)cc1	x	x	39	x
C[C@H]1CN([C@@H](C)CO)C(=O)c2cccc(NS(=O)(=O)c3cccs3)c2O[C@@H]1CN(C)C(=O)Nc1cccc2ccccc12	n	x	u	x
C=CCNC(=O)[C@H]1[C@@H]2C(=O)O[C@@H](c3ccccc3)[C@@H](c3ccccc3)N2[C@@H](c2ccc(O)cc2)[C@]12C(=O)Nc1ccc(C#CCCO)cc12	n	x	n	x
Cc1noc(C)c1S(=O)(=O)Nc1ccc2c(c1)CC(=O)N([C@H](C)CO)C[C@H](C)[C@@H](CN(C)Cc1ccc(C(=O)Nc3ccccc3N)cc1)O2	x	x	40	x
COC(=O)C(Cc1ccccc1)NC(=O)c1ccc(C)cc1 (centres undefined)	x	n	n	n
Cc1ccnc(NC(=O)c2ccc(Cl)c(S(=O)(=O)N3CCCCC3)c2)c1	n	n	n	n
O=C(NCCc1ccccc1)c1[nH]c(C(F)(F)F)nc1-c1ccccc1	n	n	n	x
C[C@@H]1CN([C@H](C)CO)C(=O)Cc2cc(NS(=O)(=O)c3ccc(Cl)cc3)ccc2O[C@H]1CN(C)Cc1ccc(C(=O)Nc2ccccc2N)cc1	x	x	71	x
Cn1c(N)c(C(=O)COC(=O)c2cc(S(=O)(=O)N3CCOCC3)ccc2F)c(=O)n(C)c1=O	n	50	u	n
O=C(c1ccc(NC2=NC3CS(=O)(=O)CC3S2)cc1)N1CCN(c2ccc([N+](=O)[O-])cc2)CC1 (centres undefined)	n	n	38.6	n
Cc1ccc(-c2ccc3c(c2)O[C@H](CN(C)Cc2ccccn2)[C@H](C)CN([C@@H](C)CO)S3(=O)=O)cc1	n	x	n	x
Cc1ccc(S(=O)(=O)Nc2ccc3c(c2)C(=O)N([C@H](C)CO)C[C@H](C)[C@@H](CN(C)Cc2ccc(C(=O)Nc4ccccc4N)cc2)O3)cc1	x	x	20	x
CCOC(=O)C1=CN(CC)S(=O)(=O)NC1c1cccc(OC)c1 (centres undefined)	n	n	24	n
O=C(CCN1CCCCC1)N[C@H]1CC[C@@H](CCNS(=O)(=O)c2ccc(Cl)cc2)O[C@H]1CO	n	x	n	x
CCOc1c(N2CC(C)OC(C)C2)c(=O)c1=O (centres undefined)	n	n	n	n
CC(C)NC(=O)Nc1ccc2c(c1)C(=O)N([C@@H](C)CO)C[C@H](C)[C@H](CN(C)S(=O)(=O)c1cccs1)OCCCC[C@@H](C)O2	n	x	n	x
COc1ccc2c3c([nH]c2c1)[C@@H](CO)N(C(=O)c1cccnc1)CC31CN(Cc2ccccc2)C1	x	x	35	x
CCC(=O)N1CC2(CCN(Cc3ccccc3Cl)CC2)c2c([nH]c3cc(OC)ccc23)[C@H]1CO	x	x	n	x
CCOC(=O)CN1CC23C=CC(O2)C(C(=O)NCCc2ccccc2)C3C1=O (centres undefined)	n	n	22	n
Cc1ccc(S(=O)(=O)Nc2ccc3c(c2)C(=O)N([C@H](C)CO)C[C@H](C)[C@H](CN(C)Cc2ccc(C(F)(F)F)cc2)OCCCC[C@@H](C)O3)cc1	n	x	26.5	x
Cc1nc(C(F)(F)F)ccc1C(=O)N1CCC1(C)C(=O)NS(=O)(=O)c1ccc(Cl)cc1 (centres undefined)	n	n	n	x
CN(C)CCCNc1cc(O)c2ncccc2c1	n	n	56.8	n
O=C(C[C@@H]1CC[C@H]2[C@@H](COC[C@@H](O)CN2C(=O)Nc2cccc(Cl)c2)O1)NCC1CCCCC1	n	x	n	x
Cc1ccccc1S(=O)(=O)N1CC[C@@H]2[C@H]1c1cc(Br)ccc1N(C)[C@H]2CO	n	x	66	x
O=C(CCN1CCCCC1)N[C@H]1CC[C@@H](CCNS(=O)(=O)c2ccc(F)cc2)O[C@H]1CO	n	x	25.3	x
